Pf growth 48h: Primary qHTS for delayed death inhibitors of the malarial parasite plastid, 48 hour incubation; hit rate 5.9% among 310,000; Potency, µM (titrated, usually from 28.7 µM), for the others: top-dose activity change, negative = inhibition, hits mostly inhibitors; P. falciparum luciferase growth in erythrocytes, 48 h; also: potency is read from the fitted curve at half-maximal effect
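In quantitative HTS format, infected erythrocytes bearing luciferase-reporter parasites were treated for a single generation at 37 C. Luminescence after adding detection reagent served as the growth measure.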
Lassa entry inh: qHTS for Inhibitors of binding or entry into cells for Lassa Virus; hit rate 1.2% among 300,000; Lassa virus pseudotype entry inhibition, cell reporter; Potency, µM (series often up to 37.9 µM), for inactives: at the top dose activity change, negative = inhibition, hits mostly inhibitors; calls by dose curve; tested in HEK293 cells; also: potency is read from the fitted curve at half-maximal effect; nearly all actives have a fitted effect of over 50% in size
HCMV antiviral: qHTS Assay for inhibitors of the human cytomegalovirus (HCMV); HFF cells, HCMV-luciferase reporter, 72 h; active compounds read low; activity change, negative = inhibition, % at 57.5 µM; hit rate 4.5% among 410,000; in the data active = activity change below about -60%; inconclusive = no clear call, values can overlap the other calls; inactive = above about -39%
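Luciferase read-out from HCMV-luciferase-infected HFFs (MOI 1 PFU/cell) 72 h post infection at 37C; compounds added after 16 h cell attachment; activity normalized between buffer-only basal and Salinomycin (10uM) inhibitor controls.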
Pf growth 96h: Primary qHTS for delayed death inhibitors of the malarial parasite plastid, 96 hour incubation; P. falciparum luciferase reporter growth, 96 h; Potency, µM (series often up to 28.7 µM), for the others: at the top dose activity change, negative = inhibition, usual class: inhibitors; hit rate 6.9% among 320,000; AID 504834, 2011; also: potency is read from the fitted curve at half-maximal effect
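Parasite growth measured via integrated firefly luciferase reporter in P. falciparum. Infected erythrocytes at 2% hematocrit, 0.05% parasitemia final were treated 96 hours at 37 C under 5% CO2, and luminescence was read.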
Marburg entry inh: qHTS for inhibitors of binding or entry into cells for Marburg Virus. hit rate 1.8% among 300,000. AID 540276, 2011. Marburg virus pseudotyped entry inhibition, cell reporter. Potency, µM (highest dose often 37.8 µM), for inactives: at the top dose activity change, negative = inhibition, most hits filed as inhibitors; calls by dose curve; tested in HEK293 cells; also: potency is read from the fitted curve at half-maximal effect
HCV inhibitor: qHTS Assay for Inhibitors of Hepatitis C Virus (HCV); Huh7.5.1 HCVcc-Cre infection, luciferase reporter, 44 h; Potency, µM (doses to about 41.8 µM), for inactives: top-dose activity change, negative = inhibition, hits mostly inhibitors; hit rate 3.4% among 340,000; AID 651820, 2012; also: potency is read from the fitted curve at half-maximal effect
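Whole-lifecycle infectious HCVcc-Cre system; cells 1,000/well, compound then virus (~0.5 moi) added 4 h after plating, 44 h culture. Luciferase read 15 sec following 15 min substrate incubation, room temp.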
Starred values were filed as active, the others as inactive; u = inconclusive; x = no result shown; [ ] = another dose, or the depositor's remark. Rows were chosen to be rich in hits. Some 14% of all compounds tested hit in one or more screens of this group. Unless noted, calls follow the shape of the dose curve; as a rule, active = well fitted inhibition curve with a large enough effect; inconclusive = small, poorly fitted or top-dose-only effect, or another doubt; inactive = no such curve, though single readings can be large or run the other way. % is scaled to controls: 0 for no effect and ±100 for the full control effect.

SMILES	Pf growth 48h	Lassa entry inh	HCMV antiviral	Pf growth 96h	Marburg entry inh	HCV inhibitor
CCCCc1cc(=O)oc2cc(C)cc(OCC(=O)NCCN3CCOCC3)c12	u	x	-8	u	x	-7%
CC(C)CCOC(=O)/C(=C/c1ccco1)NC(=O)/C=C/c1ccccc1	u	-10%	-30	4.1µM*	1%	12%
CCCCn1c(=O)n(CC(=O)NCc2ccc(C)cc2)c(=O)c2c1nc(CO)n2CCC	u	-26%	u	4.1µM*	-4%	-21%
O=C1CC(N2CCN(c3nc4ccccc4s3)CC2)C(=O)N1Cc1cccs1 (configuration not stated)	-9%	u	-3	x	u	14µM*
CCOc1ccc(C2CC(=O)n3nc(C45CC6CC(CC(C6)C4)C5)nc3S2)cc1OC (configuration not stated)	-4%	-1%	-28	12µM*	-9%[46.1 µM]	13%
COCCCNC(=O)c1ccc(-c2nc(CS(=O)(=O)c3ccc(C)cc3)c(C)o2)cc1	x	-16%[46.1 µM]	8	x	x	x
c1ccc(-c2nnc(C(c3ccccc3)c3ccccc3)o2)cc1	u	20%	u	7.4µM*	-6%	-4%
Cn1c(=O)nc2n(-c3ccc(Cl)c(Cl)c3)c3cc(Cl)ccc3cc-2c1=O	x	19%[46.1 µM]	13	x	16%[46.1 µM]	x
Cc1ccc(CN2CC(=O)N3[C@H]4c5cc(C)ccc5OC[C@@H]4[C@H](c4ccccc4)[C@]3(C)C2=O)cc1	5.9µM*	x	18	96%	x	u
Cc1ccc(CS(=O)(=O)c2ccc(C(=O)N3CCN(c4ccccn4)CC3)cc2[N+](=O)[O-])cc1	-26%	-24%	-91*	u	u	u
C=C1C2(C(=O)Nc3nccs3)CCC(C2)C1(C)C (configuration not stated)	1.2µM*	0%	-22	x	-9%	1%
Cc1ccccc1Cn1cc(S(=O)(=O)c2ccc(C(C)C)cc2)c(=O)c2cc3c(cc21)OCO3	x	14%	0	x	-8%[46.1 µM]	10µM*
COc1ccc([C@]23Cc4cc(OC)c(OC)cc4C(O2)c2c(cc(C)n(Cc4ccccc4)c2=O)O3)cc1	u	x	x	1.5µM*	u	x
Nc1ccc2ccc(N)cc2c1	x	x	-65*	x	x	x
Cc1ccccc1-c1cc(C(=O)NCc2cccc(C(F)(F)F)c2)nn1CC1CC(c2cccc([N+](=O)[O-])c2)=NO1 (configuration not stated)	3.7µM*	x	3	6.6µM*	x	-30%
Cc1cccc(NC(=O)NNC(=O)COc2ccc([N+](=O)[O-])cc2)c1C	-3%	-5%	39	u	-9%	-18%
N#Cc1ccc(NC(=O)CCc2ccc(S(=O)(=O)N3CCOCC3)cc2)cc1	x	-15%	0	u	-3%	u
COC(=O)CCCc1nc2ccccc2s1	-19%	2%	10	111%	1%	16%
CC(C)OC(=O)N(C)C[C@@H]1OCc2cn(nn2)CCCC(=O)N([C@@H](C)CO)C[C@H]1C	x	x	11	x	x	x
Cc1ccc(NC(=O)CCCn2c(=O)c3cccn3c3ccccc32)cc1C	x	-4%[46.1 µM]	u	x	x	x
NC(=O)C(NN=C(c1ccccc1)c1ccccc1)c1ccccc1 (configuration not stated)	x	x	-20	x	x	x
O=C1NC[C@@H](CCCCN2C[C@H](Cc3ccc(O)cc3)N(CC3CCCCC3)C(=O)C2=O)N(Cc2ccccc2)C1=O	x	x	-25	x	x	x
COc1ccc(Cn2nnnc2CN(Cc2cc3cccc(C)c3[nH]c2=O)C2CCCC2)cc1	10µM*	u	-38	24%	u	u
CCOC(=O)c1c(CS(=O)(=O)c2ccccc2)n(C)c2cc(Br)c(O)cc12	-29%	x	29	-44%	x	u
CCN=C1S/C(=C\c2cn(C(C)=O)nc2-c2ccccc2)C(=O)N1CC	-5%	u	20	-24%	u	10µM*
SMILES	Pf growth 48h	Lassa entry inh	HCMV antiviral	Pf growth 96h	Marburg entry inh	HCV inhibitor
O=C(CSc1nc(-c2ccc(F)cc2)cs1)NCC1CCCO1 (configuration not stated)	x	0%[46.1 µM]	-15	x	-16%[46.1 µM]	8%
COc1ccc(CCn2c(C)nc3c(c(=O)c4ccccc4n3C)c2=O)cc1	u	u	32	4.7µM*	u	u
COc1ccc(Cl)cc1S(=O)(=O)N1CCN(C)CC1	x	x	23	-12%	x	9%
COc1ccc(-n2nc(C#N)c(Cl)cc2=O)cc1	360%	u	-101*	55%	3.2µM*	u
COc1ccccc1CN1CCC(CNC(=O)c2cnn(-c3ccc(Cl)cc3)c2C2CCN(C(=O)OC(C)(C)C)CC2)CC1	x	u	-108*	x	x	x
Cc1c(-c2ccc(OCCN3CCOCC3)cc2)c(=O)oc2ccc3ccccc3c12	x	x	-15	x	x	x
COc1ccc(Nc2ncnc3onc(C)c23)c(OC)c1	x	u	2	x	x	x
CCn1nc(C)cc1C(=O)Sc1cccc(Br)c1	16%	-26%	-107*	-4%	8%[46.1 µM]	5%
Cn1nc(C(=O)NC2CCCCC2)c2c1-c1ccccc1S(=O)(=O)C2	3%	x	-85*	18%	x	6%
COc1cccc(CNc2cc(C)nc3nc(-c4ccc(C)cc4)nn23)c1	x	-20%[46.1 µM]	48	x	x	x
Cc1cc(NC(=O)CSc2nnc(-c3ccc(O)cc3)o2)no1	6.6µM*	x	-23	u	x	7%
COc1ccccc1N(CC(=O)NCCSCc1ccccc1)S(=O)(=O)c1ccccc1	x	x	-73*	x	x	x
COc1ccc(NC(=O)C(=O)NCCN2CCN(C(=O)c3ccco3)CC2)cc1	10%	x	-8	0.93µM*	-13%[46.1 µM]	24%
CC(C)=C1SC(N2CCCCC2)=NC1=O	x	7%	60	u	4%	-9%
Cc1cccc(N=Nc2ccc(O)c3ncccc23)c1	1.9µM*	u	-102*	u	4.5µM*	5.6µM*
COc1ccc(NC(=O)c2oc3ccccc3c2NC(=O)c2cccc(F)c2)c(OC)c1	x	15%[46.1 µM]	-4	x	-19%[46.1 µM]	x
COC(=O)c1ccc(NC(=O)c2c(-c3ccccc3)c(-c3ccccc3)nn(C)c2=O)cc1	x	25%[46.1 µM]	52	x	-15%[46.1 µM]	x
Cc1cc(Cl)c(OCCCCNC(C)(C)C)c(Br)c1	-17%	u	x	60%	u	10µM*
CN1C(=O)C(C)(C)c2cc(S(=O)(=O)N3CCCC(C(=O)Nc4ccc(Cl)cc4)C3)ccc21 (configuration not stated)	u	x	u	9%	x	11µM*
Cc1ccccc1NC(=O)CSc1nc(=O)n(CCN2CCOCC2)c2c1CCC2	x	12%[46.1 µM]	-38	x	x	x
OC(c1ccccc1)C(O)C(c1ccccc1)N1CCCCC1 (configuration not stated)	x	2%[46.1 µM]	u	x	-21%[46.1 µM]	1%
